Where “and” joins values, the source holds several entries; their conditions need not be identical. Identical values can stand only once. Results filed as inconclusive are left out. A call without a number means that no potency is given here. Calls of active or inactive are those of the source. Unless noted, the call rests on the fitted dose curve; in most records, active means well fitted curve in the direction sought with a large enough effect in the repeat runs; inconclusive means weak or mixed curves; inactive means no such curve, though single readings can be large; an effect the other way counts as inactive or inconclusive.
Legend:
[1] = qHTS assay to identify small molecule antagonists of the estrogen receptor alpha (ER-alpha) signaling pathway using the BG1 cell line in the presence of 0.1 nM 17-beta-estradiol - cell viability counter screen (AID 1259241); further: nearly all actives have a fitted effect of over 40% in size; further: potency means the concentration at half of the fitted maximal effect
Method in brief: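 VM7Luc4E2 cells (endogenous full-length ER-alpha, 4xERE-luciferase), cultured 5 days in charcoal-stripped serum, exposed to compounds with 0.1 nM 17beta-estradiol (final) for 22 hr at 37C. Viability read in same wells as live-cell protease fluorescence after 30 min.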

[2] = qHTS assay to identify small molecule antagonists of the androgen receptor (AR) signaling pathway using the MDA cell line in the presence of 0.5 nM R1881 - cell viability counter screen (AID 1259242); further: nearly all actives have a fitted effect of over 45% in size; further: potency means the concentration at half of the fitted maximal effect
Method in brief: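 Live-cell protease activity was measured by CellTiter-Fluor fluorescence after 30 min. Before that, MDA-kb2 MMTV-luciferase cells had 16 hr at 37C without CO2, exposed to test compounds and 0.5 nM R1881 final.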

[3] = biological target: Androgen receptor (Homo sapiens) (UniProt P10275); assay: qHTS assay to identify small molecule antagonists of the androgen receptor (AR) signaling pathway using the MDA cell line in the presence of 0.5 nM R1881 (AID 1259243); further: nearly all actives have a fitted effect of over 50% in size; further: potency means the concentration at half of the fitted maximal effect
Sequence of Androgen receptor (Homo sapiens) (P10275 whole entry, looked up): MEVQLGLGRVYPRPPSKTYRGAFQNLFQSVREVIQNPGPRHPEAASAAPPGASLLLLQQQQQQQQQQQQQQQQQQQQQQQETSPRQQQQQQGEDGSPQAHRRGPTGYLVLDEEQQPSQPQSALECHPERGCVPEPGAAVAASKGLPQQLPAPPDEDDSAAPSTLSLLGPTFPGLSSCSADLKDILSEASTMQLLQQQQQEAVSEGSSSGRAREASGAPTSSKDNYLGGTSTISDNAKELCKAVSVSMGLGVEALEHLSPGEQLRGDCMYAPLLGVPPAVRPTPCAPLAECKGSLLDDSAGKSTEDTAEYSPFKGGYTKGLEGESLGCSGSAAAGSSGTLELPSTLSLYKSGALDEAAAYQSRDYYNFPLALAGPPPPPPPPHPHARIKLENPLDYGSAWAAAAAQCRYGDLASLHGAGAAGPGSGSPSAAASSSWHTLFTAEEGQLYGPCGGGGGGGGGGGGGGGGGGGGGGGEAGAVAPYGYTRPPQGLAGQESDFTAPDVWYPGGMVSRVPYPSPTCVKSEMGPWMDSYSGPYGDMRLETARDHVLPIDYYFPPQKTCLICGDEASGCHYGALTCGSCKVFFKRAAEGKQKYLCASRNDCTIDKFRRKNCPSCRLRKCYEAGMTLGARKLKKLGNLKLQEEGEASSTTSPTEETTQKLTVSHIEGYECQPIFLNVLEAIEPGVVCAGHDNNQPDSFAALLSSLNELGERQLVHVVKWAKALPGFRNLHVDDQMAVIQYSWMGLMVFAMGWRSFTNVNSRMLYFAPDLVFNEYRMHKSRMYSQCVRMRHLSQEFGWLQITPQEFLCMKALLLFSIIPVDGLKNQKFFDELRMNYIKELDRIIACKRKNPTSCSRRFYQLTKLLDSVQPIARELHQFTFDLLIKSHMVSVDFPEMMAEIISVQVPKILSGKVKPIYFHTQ
Method in brief: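 Luminescent reporter readout (ONE-Glo, 30 min, room temperature) after 16 hr co-treatment of MDA-kb2 cells with test compounds and 0.5 nM R1881 final, at 37C without CO2. The MMTV-driven luciferase responds to both AR and GR.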

[4] = biological target: Estrogen receptor (Homo sapiens) (UniProt P03372); assay: qHTS assay to identify small molecule antagonists of the estrogen receptor alpha (ER-alpha) signaling pathway using the BG1 cell line in the presence of 0.1 nM 17-beta-estradiol (AID 1259244); further: nearly all actives have a fitted effect of over 50% in size; further: potency means the concentration at half of the fitted maximal effect
Sequence of Estrogen receptor (Homo sapiens) (P03372 whole entry, looked up): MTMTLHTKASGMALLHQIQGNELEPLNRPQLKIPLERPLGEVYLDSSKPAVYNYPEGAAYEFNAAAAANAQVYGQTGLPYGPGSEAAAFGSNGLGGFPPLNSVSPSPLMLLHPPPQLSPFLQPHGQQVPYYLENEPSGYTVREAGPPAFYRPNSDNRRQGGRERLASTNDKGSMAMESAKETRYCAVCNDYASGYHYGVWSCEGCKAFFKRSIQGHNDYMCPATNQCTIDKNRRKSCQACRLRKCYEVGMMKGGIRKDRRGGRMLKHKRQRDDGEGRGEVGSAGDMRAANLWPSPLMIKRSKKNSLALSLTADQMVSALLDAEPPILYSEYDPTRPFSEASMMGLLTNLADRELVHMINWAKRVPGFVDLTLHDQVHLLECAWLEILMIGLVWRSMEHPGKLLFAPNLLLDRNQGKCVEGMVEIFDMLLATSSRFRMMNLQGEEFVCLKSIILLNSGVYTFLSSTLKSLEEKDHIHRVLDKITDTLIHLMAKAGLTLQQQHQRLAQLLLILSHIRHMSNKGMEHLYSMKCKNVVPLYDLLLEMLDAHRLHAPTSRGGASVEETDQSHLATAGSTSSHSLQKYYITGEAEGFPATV
Method in brief: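 Luciferase luminescence (ONE-Glo, 30 min at room temperature) was read after 22 hr at 37C exposure to compounds plus 17beta-estradiol at 0.1 nM final. Cells were VM7Luc4E2 with endogenous ER-alpha and an ERE-driven luciferase, pre-cultured 5 days in hormone-depleted medium.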

[5] = qHTS assay to identify small molecule phospholipidosis (PLD) inducers (AID 1259344; active means well fitted curve in the direction sought with a large enough effect; an effect the other way counts as inactive or inconclusive)
Method in brief: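 Accumulated phospholipid, stained red by LipidTOX during 24 h compound treatment of HepG2 cells at 37 C, is quantified from images as pit number and intensity, normalised per cell using Hoechst-stained nuclei.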

[6] = qHTS assay to identify small molecule HDAC inhibitors (AID 1259364); further: top concentration of the series differs between compounds; nearly all actives have a fitted effect of over 45% in size
Method in brief: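 Luminescence read after 30 min room-temperature HDAC-Glo incubation measures cellular class I/II HDAC activity. Compounds were applied for 2 hr at 37 C to HCT-116 wild-type cells seeded the day before.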

[7] = qHTS assay to identify small molecule HDAC inhibitors - cell viability counter screen (AID 1259365); further: nearly all actives have a fitted effect of over 50% in size; further: potency means the concentration at half of the fitted maximal effect
Method in brief: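 Wild-type HCT-116 cells, 1,500/well, cultured overnight, then compound-treated 2 h at 37 C. Viability measured as ATP luminescence with CellTiter-Glo after 30 min at room temperature.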

[8] = qHTS assay to identify small molecule agonists of the sonic hedgehog signaling (Shh) pathway - cell viability counter screen (AID 1259366); further: nearly all actives have a fitted effect of over 50% in size; further: potency means the concentration at half of the fitted maximal effect
Method in brief: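 NIH/3T3-derived Gli1-Luc reporter cells, 2,000 per well, received compound after 4 h and were treated about 23 h at 37C. Viability measured in the same wells by CellTiter-Fluor fluorescence after 1 h.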

[9] = qHTS assay to identify small molecule antagonists of the sonic hedgehog signaling (Shh) pathway - cell viability counter screen (AID 1259367); further: nearly all actives have a fitted effect of over 55% in size; further: potency means the concentration at half of the fitted maximal effect
Method in brief: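 CellTiter-Fluor signal in conditioned medium-stimulated 3T3 Gli1-Luc cells, 23 hr compound exposure, 37C.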

[10] = qHTS assay to identify small molecule agonists of the sonic hedgehog signaling (Shh) pathway (AID 1259368; calls by dose curve;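 further: NIH/3T3-derived 3T3Gli1-Luc cells carrying a stable Gli1-driven firefly luciferase reporter; series mostly up to about 92 µM; nearly all actives have a fitted effect of over 15% in size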)
Method in brief: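 Luminescence was read after 30 min at room temperature with luciferase reagent. Before that, 3T3Gli1-Luc cells (NIH/3T3 clone, stable Gli1-Luc reporter; 2,000/well) were exposed to compounds for 24 hr at 37C, 5% CO2, compounds being added 4 hr post-plating.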

[11] = qHTS assay to identify small molecule antagonists of the sonic hedgehog signaling (Shh) pathway (AID 1259369; calls by dose curve; further: nearly all actives have a fitted effect of over 45% in size; further: potency means the concentration at half of the fitted maximal effect)
Method in brief: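 Antagonist mode: compound added to 3T3 Gli1-Luc cells followed by conditioned-medium stimulation, 24 h at 37 C, 5% CO2. Inhibition taken as loss of Gli1-driven luciferase luminescence.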

[12] = qHTS assay to identify small molecule agonists of the androgen receptor (AR) signaling pathway in the presence of an antagonist - cell viability counter screen (AID 1259379); further: nearly all actives have a fitted effect of over 25% in size; further: potency means the concentration at half of the fitted maximal effect
Method in brief: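 Cytotoxicity counter-screen run in the same wells as the nilutamide-challenged (3.0 µM final) AR agonist assay in MDA-kb2 cells. Compounds tested at 15 concentrations for 16 h, 37 °C without CO2; CellTiter-Fluor fluorescence read.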

[13] = qHTS assay to identify small molecule agonists of the estrogen receptor beta (ER-beta) signaling pathway - cell viability counter screen (AID 1259380); further: nearly all actives have a fitted effect of over 30% in size; further: potency means the concentration at half of the fitted maximal effect
Method in brief: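 Cell viability counter screen: CellTiter-Glo luminescence (30 min, room temperature) measured in the same wells as the beta-lactamase readout, after 16 hr compound exposure at 37C of ER-beta-bla HEK293T cells in 2% charcoal-stripped FBS medium.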

[14] = biological target: Androgen receptor (Homo sapiens) (UniProt P10275); assay: qHTS assay to identify small molecule agonists of the androgen receptor (AR) signaling pathway in the presence of an antagonist (AID 1259381; calls by dose curve; further: nearly all actives have a fitted effect of over 15% in size)
Method in brief: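 Agonist-mode confirmation run against 3.0 uM final nilutamide: compounds titrated at 15 concentrations onto MDA-kb2 MMTV-luciferase reporter cells. Luminescence measured with ONE-Glo following 16 hr incubation, 37C, 0% CO2.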

[15] = biological target: Estrogen receptor (Homo sapiens) (UniProt P03372); assay: qHTS assay to identify small molecule agonists of the estrogen receptor alpha (ER-alpha) signaling pathway in the presence of an antagonist (AID 1259383; calls by dose curve; further: top concentration of the series differs between compounds; nearly all actives have a fitted effect of over 15% in size)
Method in brief: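 Agonist-mode confirmation run in the presence of 10.0nM (final) ICI-182,780 antagonist. The reporter was ERE-driven luciferase in VM7Luc4E2 cells, grown in charcoal-stripped serum. Cells were exposed to 15-concentration compound series for 22hr, then ONE-Glo luminescence was read.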

[16] = biological target: Thyrotropin receptor (Homo sapiens) (UniProt P16473); assay: qHTS assay to identify small molecule antagonists of the thyroid stimulating hormone receptor (TSHR) signaling pathway (AID 1259385; calls by dose curve; further: nearly all actives have a fitted effect of over 20% in size; further: potency means the concentration at half of the fitted maximal effect)
Sequence of Thyrotropin receptor (Homo sapiens) (P16473 whole entry, looked up): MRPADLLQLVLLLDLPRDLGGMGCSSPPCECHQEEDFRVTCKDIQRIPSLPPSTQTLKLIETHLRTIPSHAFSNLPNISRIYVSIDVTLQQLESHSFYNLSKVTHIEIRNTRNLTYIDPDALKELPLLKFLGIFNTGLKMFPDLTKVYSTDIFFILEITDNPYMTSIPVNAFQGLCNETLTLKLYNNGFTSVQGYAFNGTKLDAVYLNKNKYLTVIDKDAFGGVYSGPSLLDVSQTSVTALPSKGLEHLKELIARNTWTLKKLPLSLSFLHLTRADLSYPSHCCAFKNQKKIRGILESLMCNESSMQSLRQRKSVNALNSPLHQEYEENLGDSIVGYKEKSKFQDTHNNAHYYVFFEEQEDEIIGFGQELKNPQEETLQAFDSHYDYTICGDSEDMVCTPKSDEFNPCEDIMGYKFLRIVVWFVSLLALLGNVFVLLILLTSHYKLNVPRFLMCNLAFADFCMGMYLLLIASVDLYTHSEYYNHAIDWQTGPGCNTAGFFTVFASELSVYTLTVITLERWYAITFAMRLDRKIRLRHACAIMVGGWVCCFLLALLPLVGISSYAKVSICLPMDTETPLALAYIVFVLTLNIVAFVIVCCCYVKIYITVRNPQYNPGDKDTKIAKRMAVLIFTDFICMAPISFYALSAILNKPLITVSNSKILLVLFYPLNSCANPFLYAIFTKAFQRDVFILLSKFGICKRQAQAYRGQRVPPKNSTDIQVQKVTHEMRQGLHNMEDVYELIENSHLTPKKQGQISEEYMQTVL
Method in brief: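 Antagonist mode: compound-treated TSHR-expressing HEK293 cells were stimulated with 1.5 ng/mL TSH (final) in presence of Ro20-1724 for 30 min at RT. HTRF cAMP detection after 1 h; each compound tested at 15 concentrations, triplicate.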

[17] = biological target: Estrogen receptor beta (Homo sapiens) (UniProt Q92731); assay: qHTS assay to identify small molecule agonists of the estrogen receptor beta (ER-beta) signaling pathway (AID 1259377; active means well fitted activation curve with a large enough effect in the signal ratio in the repeat runs, not every such curve was filed as active; the % refers to the signal ratio)
Sequence of Estrogen receptor beta (Homo sapiens) (Q92731 whole entry, looked up): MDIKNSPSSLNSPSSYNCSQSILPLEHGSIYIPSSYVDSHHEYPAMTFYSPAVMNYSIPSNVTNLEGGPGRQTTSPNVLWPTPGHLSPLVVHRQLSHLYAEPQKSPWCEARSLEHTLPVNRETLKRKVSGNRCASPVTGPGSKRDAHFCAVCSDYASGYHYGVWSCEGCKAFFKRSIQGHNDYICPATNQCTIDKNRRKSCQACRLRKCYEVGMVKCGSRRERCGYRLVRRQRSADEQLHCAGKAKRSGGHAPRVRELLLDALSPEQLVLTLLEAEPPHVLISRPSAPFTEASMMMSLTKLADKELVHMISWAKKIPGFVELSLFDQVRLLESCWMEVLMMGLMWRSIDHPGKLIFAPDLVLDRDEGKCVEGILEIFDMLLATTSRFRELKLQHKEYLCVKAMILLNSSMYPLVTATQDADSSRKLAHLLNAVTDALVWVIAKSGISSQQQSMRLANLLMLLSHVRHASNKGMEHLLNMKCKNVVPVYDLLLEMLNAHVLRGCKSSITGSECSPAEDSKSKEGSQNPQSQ
Method in brief: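 ER-beta-UAS-bla HEK293T cells in medium with 2% charcoal-stripped FBS were exposed to compounds for 16 h at 37C. Beta-lactamase reporter activity was read as fluorescence after 2 h with LiveBLAzer B/G FRET substrate at room temperature.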

[18] = qHTS assay to identify small molecule antagonists of the estrogen receptor beta (ER-beta) signaling pathway - cell viability counter screen (AID 1259382); further: nearly all actives have a fitted effect of over 55% in size; further: potency means the concentration at half of the fitted maximal effect
Method in brief: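 Cytotoxicity was measured in the same wells by CellTiter-Glo luminescence after 30 min at room temperature. Cells were ER-beta-bla HEK293T in charcoal-stripped serum, given compound together with 1 nM E2 and incubated 16 h at 37C.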

[19] = biological target: Estrogen receptor beta (Homo sapiens) (UniProt Q92731); assay: qHTS assay to identify small molecule antagonists of the estrogen receptor beta (ER-beta) signaling pathway (AID 1259378; active means well fitted inhibition curve with a large enough effect in the signal ratio in the repeat runs, not every such curve was filed as active; the % refers to the signal ratio)
Method in brief: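 Antagonist mode: compounds added to beta-lactamase reporter HEK293T ER-beta-UAS cells stimulated with E2 (1nM final), 16 hr at 37C. LiveBLAzer B/G FRET substrate, 2 hours room temperature, fluorescence read-out.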

[20] = qHTS assay to identify small molecule agonists or antagonists of the thyroid stimulating hormone receptor (TSHR) signaling pathway - wild type cell line counter screen (AID 1259384; calls by dose curve)
Method in brief: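 Counter screen in untransfected Hek293: compounds (15-point titration, triplicate) plus phosphodiesterase inhibitor Ro20-1724 added after 18 h plating; 30 min RT. Intracellular cAMP via competitive d2/cryptate immunoassay, 1 h incubation.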

Row | SMILES | Potency [1] | Potency [2] | Potency [3] | Potency [4] | outcome [5] | Potency [6] | Potency [7] | Potency [8] | Potency [9] | Potency [10] | Potency [11] | Potency [12] | Potency [13] | outcome [14] | Potency [15] | Potency [16] | Potency [17] | Potency [18] | Potency [19] | Potency [20]
1 | O=C(O)c1nn(Cc2ccc(Cl)cc2Cl)c2ccccc12 | inactive | inactive | inactive | inactive | inactive | inactive | inactive | inactive | inactive | inactive | inactive | inactive | 27.1 µM (active) and 26.6 µM (active) | inactive | inactive | inactive |  |  |  | 
2 | CC(C)Nc1ccc(Nc2ccccc2)cc1 | 43.1 µM (active) | 60.9 µM (active) |  | 21.6 µM (active) | inactive |  | inactive | 24.2 µM (active) and 24.3 µM (active) | 21.6 µM (active) and 24.3 µM (active) | inactive |  | 60.9 µM (active) and 68.6 µM (active) | 19.3 µM (active) and 27.3 µM (active) |  | inactive |  | inactive | 15.3 µM (active) and 27.3 µM (active) |  | 
3 | CCC1(c2ccc(N)cc2)CCC(=O)NC1=O (configuration not stated) | inactive | inactive | inactive |  | inactive | inactive |  | inactive | inactive | inactive | inactive | inactive | inactive | inactive |  |  |  | inactive |  | 
4 | Clc1ccc(C(Cl)(Cl)Cl)cc1 | inactive | inactive |  | inactive |  | inactive | inactive | inactive | inactive | inactive | inactive | inactive | inactive |  | inactive | inactive |  | inactive |  | 
5 | CCC(=O)Nc1ccc(Cl)c(Cl)c1 | inactive | inactive | 7 µM (active) and 13.7 µM (active) |  |  | inactive | inactive | inactive | inactive | inactive |  | inactive |  | inactive |  | inactive |  | inactive |  | 
6 | O=NN1CCOCC1 | inactive | inactive |  | inactive |  | inactive | inactive | inactive | inactive | inactive | inactive | inactive | inactive |  |  | inactive | inactive | inactive | inactive | inactive
7 | CCC[CH2][Sn]([Cl])([CH2]CCC)[CH2]CCC | 7.71 µM (active) and 6.11 µM (active) | 1.09 µM (active) and 686 nM (active) |  | 487 nM (active) and 433 nM (active) |  | inactive | 19.4 µM (active) and 17.2 µM (active) | 217 nM (active) and 386 nM (active) | 487 nM (active) and 770 nM (active) | inactive | 0.307 µM (active) | 687 nM (active) and 1.54 µM (active) | 1.22 µM (active) and 1.37 µM (active) |  |  | 12.2 µM (active) |  | 1.73 µM (active) and 1.93 µM (active) |  | 

Source: PubChem BioAssay (Tox21)
